Source: PubChem BioAssay

Columns and labels:
[1] = target: Tumor necrosis factor receptor superfamily member 10B (Homo sapiens) (UniProt O14763); test: viability loss of caspase-8 NB7 cells with TRAIL – with/without TRAIL, luminescence panel, confirmation (AID 651596); conditions: NB7 neuroblastoma + caspase-8, TRAIL sensitization, NB7 Caspase-8, with TRAIL, mean of runs, at 10 µM, stronger effect = higher value
[2] = as above; conditions: NB7 neuroblastoma + caspase-8, without TRAIL, NB7 Caspase-8, without TRAIL, mean of runs, at 10 µM

Tumor necrosis factor receptor superfamily member 10B (Homo sapiens), sequence (O14763 whole entry, looked up): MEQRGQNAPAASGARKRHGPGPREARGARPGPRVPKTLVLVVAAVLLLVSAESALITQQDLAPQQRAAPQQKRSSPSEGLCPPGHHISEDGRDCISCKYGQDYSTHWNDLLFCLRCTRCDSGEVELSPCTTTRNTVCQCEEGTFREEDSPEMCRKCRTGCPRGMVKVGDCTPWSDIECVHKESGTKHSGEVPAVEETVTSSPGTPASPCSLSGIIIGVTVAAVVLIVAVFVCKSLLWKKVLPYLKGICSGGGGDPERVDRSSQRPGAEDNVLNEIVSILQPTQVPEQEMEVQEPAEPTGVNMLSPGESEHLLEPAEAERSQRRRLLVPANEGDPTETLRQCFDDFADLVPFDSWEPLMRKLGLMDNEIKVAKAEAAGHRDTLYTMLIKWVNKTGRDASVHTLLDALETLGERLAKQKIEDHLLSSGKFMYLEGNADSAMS

Structure (SMILES)	activity [1]	activity [2]
CC1CCc2nc(NC(=O)c3ccco3)sc2C1 (configuration not stated)	90.5%	89%
Cc1ccc(CS(=O)(=O)c2ncc(Cl)c(C(=O)Nc3nnc(C(C)C)s3)n2)cc1	67.5%	59.3%
CCOC(=O)CNC(=O)CSc1nnc(NC(=O)c2ccc(C)cc2)s1	94.5%	92.5%
CN1CCN(c2nc(-c3ccc(C(C)(C)C)cc3)nc3ccccc23)CC1	67.9%	69.6%
Cc1ccnc(NC(=S)NC(=O)c2cccs2)c1	90%	87.7%
CC1(C)CC(=O)c2sc(NC(=O)c3cccs3)nc2C1	91.9%	94.2%
CS(=O)(=O)c1ccc2nc(NC(=O)c3ccco3)sc2c1	61%	57.8%
OC(c1ccccc1)(c1ccccc1)C1CCN(CCCOc2ccc3c(c2)CCCC3)CC1	38%	48.9%
N#Cc1ccc(NC(=O)Nc2ccc(Cl)cc2)cc1	81%	65.3%
COc1ccccc1NC(CC(=O)c1ccccc1)C(=O)OCC(=O)c1ccc(Br)cc1 (configuration not stated)	65.4%	57.2%
COc1ccc(C(=O)/C=C/Nc2cccc(O)c2)cc1	75.9%	42.4%
CC(=O)Nc1nc2ccccc2n1CCOc1ccccc1	45.6%	49.5%
CC(/C=N/NC(=O)c1n[nH]c2c1CCC2)=C\c1ccccc1	48.1%	68.9%
CS(=O)(=O)c1ccc2nc(NC(=O)c3cccc([N+](=O)[O-])c3)sc2c1	69.4%	71.3%
CN(C)CCCN(C(=O)c1ccc(S(=O)(=O)N(C)C2CCCCC2)cc1)c1nc2ccc(Br)cc2s1	46.2%	45%
COc1ccc(C(C(=O)NC2CCCCC2)N(C(=O)CCl)c2ccccc2Cl)cc1 (configuration not stated)	98.8%	97.2%
